Screens (PubChem BioAssay)
The sample as a whole holds a higher share of hits than the screen did.
VDR inh: blocks the human vitamin D receptor; VDR-SRC2-3 peptide fluorescence polarization, 2 h; P11473; Potency, µM, usual class: inhibitors; hit rate 0.93% among 400,000
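Signal is fluorescence polarization, reporting how far test compounds block the interaction of VDR with the SRC2-3 coregulator peptide after a 2 h room-temperature incubation.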
G9a inh: G9a (human) methyltransferase inhibition. Q96KQ7. G9a H3K9 monomethylation, AlphaScreen, 2 h. Potency, µM (top dose mostly 102 µM), most hits filed as inhibitors. hit rate 8.8% among 350,000. AID 504332; note: nearly all actives have a fitted effect of over 75% in size
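Readings reflect AlphaScreen signal from monomethyl-H3K9 antibody detection. HMT at 20 nM; substrate b-H3K9 500 nM; cofactor SAM 20 uM; 2 h RT reaction; compounds tested as titrations in qHTS with 15 min preincubation.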
ALOX12 inh: ALOX12 (human) lipoxygenase inhibition | Potency, µM (doses to about 108 µM), actives largely listed as inhibitors | hit rate 1.1% among 580,000 | purified 12hLO, xylenol orange hydroperoxide absorbance | P18054
Target sequence (P18054 whole entry, looked up): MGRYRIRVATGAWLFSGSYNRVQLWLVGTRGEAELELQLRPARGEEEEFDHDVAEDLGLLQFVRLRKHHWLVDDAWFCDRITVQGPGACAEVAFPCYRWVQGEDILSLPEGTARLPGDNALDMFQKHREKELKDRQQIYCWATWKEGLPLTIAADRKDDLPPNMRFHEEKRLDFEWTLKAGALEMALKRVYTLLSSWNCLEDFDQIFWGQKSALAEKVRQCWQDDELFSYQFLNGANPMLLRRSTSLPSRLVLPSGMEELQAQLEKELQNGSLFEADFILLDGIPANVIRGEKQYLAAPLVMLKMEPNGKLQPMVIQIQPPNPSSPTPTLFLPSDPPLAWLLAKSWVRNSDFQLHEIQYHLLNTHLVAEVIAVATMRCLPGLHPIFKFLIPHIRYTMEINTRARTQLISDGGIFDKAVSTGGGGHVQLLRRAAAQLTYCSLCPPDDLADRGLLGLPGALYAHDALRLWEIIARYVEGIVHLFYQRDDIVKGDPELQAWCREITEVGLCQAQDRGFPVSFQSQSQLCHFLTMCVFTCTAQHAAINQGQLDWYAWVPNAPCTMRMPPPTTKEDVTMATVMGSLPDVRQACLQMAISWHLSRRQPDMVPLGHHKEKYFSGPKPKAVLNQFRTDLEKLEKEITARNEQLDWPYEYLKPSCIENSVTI
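Purified human 12hLO at 150 nM in 25 mM Hepes, 0.01% Triton X-100, pH 7.0, preincubated 15 min at room temperature with compound. Reaction started with 40 uM arachidonic acid, 30 min at room temperature. Hydroperoxide measured by Fe-xylenol orange, 573/405 nm absorbance ratio.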
Sfp PPTase inh: inhibitors of Bacillus subtilis Sfp phosphopantetheinyl transferase | Q9F4F7 | Biochemical Sfp PPTase activity, qHTS | Potency, µM, actives largely listed as inhibitors | hit rate 3.5% among 310,000 | AID 1490;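 note: the enzyme is Sfp with the accession as filed and its product quenches rhodamine fluorescence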
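After 15 min at room temperature with compound, 15 nM Sfp received 5 uM rhodamine-CoA plus 12.5 uM BHQ-2-ybbR (50 mM Hepes pH 7.6, 10 mM MgCl2). Rate came from the fluorescence difference over 30 min, ex 525/em 598 nm.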
Glioma ERSR ind: ER stress response induction in glioma; U87-MG GRP78 promoter luciferase reporter, 16 h; hit rate 0.02% among 420,000; Potency, µM, actives largely listed as activators; AID 602332; note: series mostly up to about 76 µM; nearly all actives have a fitted effect of over 35% in size
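Stably transfected U87-MG glioma cells carrying a GRP78-based luciferase sensor; 16 h compound incubation. Luminescence end-point read 10 min after Bright-Glo addition at room temperature.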
A number is an active result; - = inactive; ? = inconclusive; . = no result shown; ! = repeats disagree; [ ] = remark or other dose. Calls come from the whole dose curve; as a rule, active = well fitted curve in the direction sought with a large enough effect; inconclusive = small, poorly fitted or top-dose-only effect, or another doubt; inactive = no such curve, though single readings can be large; an effect the other way counts as inactive or inconclusive.

SMILES | VDR inh | G9a inh | ALOX12 inh | Sfp PPTase inh | Glioma ERSR ind
N#C/C(=C\c1c[nH]c2ccccc12)c1nnc2n1CCCCC2 | - | - | - | - | -
CC(=O)Nc1ccc(-c2nc3cc(C(C)C)ccc3o2)cc1 | . | . | - | . | .
COc1ccc(C(=O)Nc2ccc(N3CCOCC3)cc2)cc1S(=O)(=O)N1CCOCC1 | - | 56µM | - | . | -
O=C1NC(=NC2CCCC2)C2(CCN(Cc3ccsc3)CC2)N1c1cc(F)cc(F)c1 | . | . | -[6.33 µM] | . | .
Cc1ccc(C(=O)NC(=S)NNC(=O)CC#N)cc1 | - | 8.9µM | - | - | -
COc1ccc(NC(=O)c2cc(-c3ccc(OC)c(OC)c3)on2)cc1OC | - | - | - | - | -
COc1cc(CN2CC[C@H](c3nc4ccccc4o3)C2)cc(OC)c1OC | . | . | - | . | .
COCCNC(=S)NCc1ccc2[nH]c3c(c2c1)CCCC3 | - | 44.7µM | ? | - | -
CC(=O)Nc1ccc(NC(=O)CSc2ccc(C(F)(F)F)cc2[N+](=O)[O-])cc1 | - | 45µM | - | - | -
CC1=C(C(=O)OCC(F)(F)C(F)(F)F)C(c2cc3c(cc2Br)OCO3)NC(=O)N1 (configuration not stated) | . | . | - | . | .
Cc1ccccc1-c1nnn(CC(=O)Nc2ccc(Cl)c(S(=O)(=O)N3CCOCC3)c2)n1 | . | . | - | . | .
Cc1cc(C)c(C(=O)c2cc3ccccc3o2)c(C)c1 | . | . | - | . | .
CCCCC1=CC2=C(c3ccco3)C(=O)C(C)(OC(=O)c3ccc(OC)cc3)C(=O)C2=CN1C1CCCCC1 (configuration not stated) | ? | ? | . | 56µM! | -
CCN(CC)S(=O)(=O)c1cccc(N=Nc2sc(N)nc2C)c1 | - | 40µM | - | - | -
Cc1cccn2c(=O)c(C=O)c(Nc3ccccc3)nc12 | - | 45µM | . | - | -
COc1ccc(/C=N/Nc2cc(=O)n(C)c(=O)n2C)cc1OC | ? | - | - | 89.1µM | -
COc1ccc(CCNC(=O)C(=O)NCc2ccccn2)cc1 | ? | 50µM | - | - | -
O=C(O)/C=C/c1ccc(Cl)c(Cl)c1 | . | . | - | . | .
O=C(CSc1nnc(-c2cnccn2)n1Cc1ccco1)c1ccccc1 | - | 45µM | - | - | -
CCCCN(C)C(=S)Nc1ccc2nc(N3CCN(CC)CC3)cc(C)c2c1 | - | 45µM | - | - | -
C=CCn1c(-c2sccc2C)n[nH]c1=S | - | 7.9µM | - | - | -
CC/C=C(/C)C(=O)N1CCC(C(=O)O)CC1 | . | . | - | . | .
O=c1cc(O)c(-c2ccc(Cl)cc2)c(Cl)[nH]1 | - | . | ? | - | -
CC1(C)[C@@H]2CC[C@]1(C)[C@@H](OC(=O)CSC#N)C2 | 50µM | - | . | - | -
C=C(C)C(=O)N1CC2(CC(c3cccc(NC(=O)COc4ccc(Cl)cc4)c3)=NO2)C[C@@H]1C(N)=O (some centres not stated) | - | -[12.7 µM] | - | - | -
SMILES | VDR inh | G9a inh | ALOX12 inh | Sfp PPTase inh | Glioma ERSR ind
O=C(CSc1c2c(nc3ccc(Cl)cc13)CCCC2)N1CCN(c2ccc(Cl)cc2)CC1 | - | - | - | . | -
N#Cc1nc(COc2ccc(F)cc2)oc1N1CCN(Cc2ccccc2)CC1 | - | ? | - | - | -
COc1ccc(N2CCN(c3ncnc4c3cnn4-c3ccc(C)cc3C)CC2)cc1 | - | -[12.7 µM] | - | - | -
O=C(Nc1ccnn1C1CCN(Cc2ccc(OC3CCCC3)cc2)CC1)C1CC1 | . | . | 8.9µM | . | .
CCN(CC)S(=O)(=O)c1ccc(N2CCCC2)c(NS(=O)(=O)c2ccccc2)c1 | - | - | ? | - | -
CCN1CCN(Cc2ccc(NC(=O)c3ccc(C)c(NC(=O)c4nccnc4N)c3)cc2C(F)(F)F)CC1 | - | -[12.7 µM] | - | 89.1µM | -
COc1ccc(Cl)cc1Nc1nc(N)c2ccccc2n1 | - | 79.4µM | - | - | -
CCCN1C(=O)S/C(=C/c2ccc(N3CCOCC3)o2)C1=O | 89.1µM | -[12.7 µM] | ? | 1.26µM | -
COc1ccc(NC(=O)CC2Nc3ccccc3NC2=O)c([N+](=O)[O-])c1 (configuration not stated) | - | 50µM | - | - | -
CC(=O)c1cc2c(cc1NC(=O)CSc1nnc(C3CC3)n1Cc1ccccc1)OCO2 | . | . | - | . | .
COc1ccc(S(=O)(=O)N2CCC3(CC2)CC(CC(=O)NC2CC2)CCO3)cc1 (configuration not stated) | . | . | - | . | .
CCn1c(SCc2nc3scc(-c4ccccc4)c3c(=O)[nH]2)nnc1-c1ccc(Cl)cc1 | - | - | - | - | -
CC(C)N(C(=O)Cn1c(C2CC(=O)N(Cc3ccc(F)cc3)C2)nc2ccccc21)c1ccccc1 (configuration not stated) | . | . | - | . | .
O=C(CSc1nnc2ccccn12)c1ccc(F)cc1 | . | . | - | . | .
c1cc(CNC2CC2)c2cc[nH]c2c1 | . | . | - | . | .
CCOc1ccc2c(c1)C(C)=CC(C)(C)N2S(=O)(=O)c1ccc(C)cc1 | - | -[12.7 µM] | - | - | -
O=C(CSc1n[nH]c(-c2cccnc2)n1)Nc1cccc(Cl)c1 | - | 50.1µM | - | - | -
C[N+](C)(C)CCCC#CC#CCCC[N+](C)(C)C | . | . | 40µM | . | .
Cc1ccc(CNC(=O)C2CCN(S(=O)(=O)c3cccs3)CC2)o1 | ? | 8.91µM | - | 17.8µM | -
CN1CCN(C(=O)C2CCc3nc(N4CCN(C(=O)C5CCC5)CC4)sc3C2)CC1 (configuration not stated) | . | . | - | . | .
